Consider twelve molecules from PubChem BioAssay AID1479146 (National Center for Advancing Translational Sciences (NCATS), 2020).

Results filed as inconclusive are left out. A call without a number means that no potency is given here. Values without a mark were called inactive. Active and inactive are the calls of the source. Calls come from the whole dose curve.

The assay is described as follows: Confirmatory qHTS for Huh7 cytotoxicity: counterscreen for inhibitors of MERS-S pseudo-typed particle cell entry. The following applies: viability; series mostly up to 57.1 µM. In general terms: In qHTS, concentration-response curves come from the screen itself.
On to `COc1cc(N)c(Cl)cc1C(=O)NC1CCN(CCCOc2ccc(F)cc2)CC1OC` (configuration not stated), for which the Potency result is “inactive”.

As for `COc1c(OCCCN2CCOCC2)ccc2c3n(c(=NC(=O)c4cnc(N)nc4)nc12)CCN3`, the activity change, negative = cytotoxicity was -10.8% [at 11.2 µM].

With `C=CC(=O)Nc1cc(Nc2nccc(-c3cn(C)c4ccccc34)n2)c(OC)cc1N(C)CCN(C)C`, the Potency was 10.8 µM (active).

With `CCOc1cc2ncc(C#N)c(Nc3ccc(OCc4ccccn4)c(Cl)c3)c2cc1NC(=O)/C=C/CN(C)C`, the activity change, negative = cytotoxicity is -7.24% [at 11.2 µM].

As for `C=C(C)[C@H]1Cc2c(ccc3c2O[C@@H]2COc4cc(OC)c(OC)cc4[C@@H]2C3=O)O1`, the Potency was 6.81 µM (active).

For the molecule `CCCN1C[C@H](C)[C@@H](O)[C@](C)(O)[C@@H](CC)OC(=O)[C@H](C)[C@@H](O[C@H]2C[C@@](C)(OC)[C@@H](O)[C@H](C)O2)C(C)[C@@H](O[C@@H]2O[C@H](C)C[C@H](N(C)C)[C@H]2O)[C@](C)(O)C[C@H]1C` (some centres not stated), the Potency result is “inactive”.

With `CC[C@@H]([C@H](C)O)n1ncn(-c2ccc(N3CCN(c4ccc(OC[C@@H]5CO[C@@](Cn6cncn6)(c6ccc(F)cc6F)C5)cc4)CC3)cc2)c1=O`, the Potency entry was “inactive”.

`CCCCCCCCCCCCOCCOCCOCCOCCOCCOCCOCCOCCOCCO`: the Potency entry is “inactive”.

Consider `CCCCN=C(N)N=C(N)N`, for which the Potency result is “inactive”.

As for `Nc1ccn([C@@H]2O[C@H](CO)[C@@H](O)C2(F)F)c(=O)n1`, the Potency entry was “inactive”.

As to `c1ccc2c(c1)Sc1ccccc1N2CC1CN2CCC1CC2` (configuration not stated), the Potency was 30.4 µM (active).

For the molecule `Cc1cc(-n2c(=O)[nH]c(=O)n(C)c2=O)ccc1Oc1ccc(S(=O)(=O)C(F)(F)F)cc1`, the Potency entry was “inactive”.
